Test results published in the supplement of paper PMC8253809.

test system: SUDIPGXIII (diffuse intrinsic pontine glioma line); assay: growth inhibition (% activity, log2 RLU normalised to DMSO / staurosporine); higher = more growth inhibition; details: 33 µM
Outline: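 In triplicate, pHGG cell lines and H9-derived neural stem cells were treated for 7 days at 37 °C, 5% CO2 with approved drugs at a single final concentration of about 33 μM, added by pin tool. CellTiter-Glo luminescence, after log2 transformation, was normalised on each plate to % activity between solvent and positive control wells. Growth inhibition is reported as the median across replicates.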

Going from `N[C@@H]1CN(c2c(F)cc3c(=O)c(C(=O)O)cn([C@@H]4C[C@@H]4F)c3c2Cl)CC12CC2` to `CN1CCN(c2cc3c(cc2F)c(=O)c(C(=O)O)cn3-c2ccc(F)cc2)CC1`, the growth inhibition rises from -3.35% to 0.0917%.

Compared with `C=Cc1c(C)c2cc3nc(cc4[nH]c(cc5nc(cc1[nH]2)C(C)=C5CCC(=O)O)c(CCC(=O)OC)c4C)C1(C)C3=CC=C(C(=O)OC)C1C(=O)OC` (stereo not drawn), `CCN1CCN(C(=O)NC(C(=O)NC2C(=O)N3C(C(=O)O)=C(CSc4nnnn4C)CSC23)c2ccc(O)cc2)C(=O)C1=O` (stereo not drawn) is higher in growth inhibition: -2.15% for the first, -0.109% for the second.

Going from `CN1CCN(CCCN2c3ccccc3Sc3ccc(C(F)(F)F)cc32)CC1` to `CC(C)(C(=O)O)c1ccc(C(O)CCCN2CCC(C(O)(c3ccccc3)c3ccccc3)CC2)cc1` (stereo not drawn), the growth inhibition falls from 0.946% to -0.622%.

Going from `CC(c1cc2ccccc2s1)N(O)C(N)=O` (stereo not drawn) to `Cc1cnc(NC(=O)C2=C(O)c3ccccc3S(=O)(=O)N2C)s1`, the growth inhibition falls from 0.685% to -0.269%.

Going from `CC1(C)S[C@@H]2[C@H](NC(=O)[C@H](NC(=O)N3CCNC3=O)c3ccccc3)C(=O)N2[C@H]1C(=O)O` to `CCOC(=O)CC(=O)N1CCSC1COc1ccccc1OC` (stereo not drawn), the growth inhibition rises from -0.815% to -0.201%.

Compared with `Cc1cccn2c(=O)c(-c3nnn[nH]3)cnc12`, `CCCCNC(=O)NS(=O)(=O)c1ccc(C)cc1` is lower in growth inhibition: 1.3% for the first, -0.858% for the second.

Work on `CC(C)(S)[C@@H](N)C(=O)O` yielded a growth inhibition of -1.43%.
